BoNT F protease: BoNT/F light chain protease inhibitors, primary screen, biochemical, flow cytometry, MLPCN library | Botulinum neurotoxin type F light chain protease (Clostridium botulinum) | Multiplex microsphere protease cleavage assay | inhibition, % at 10 µM | actives 0.22% (n = 360,000); in the data active = inhibition above about 35%, passing the limit was not always enough; inconclusive = no clear call, values can overlap the other calls
MazEF act: activators of E. coli MazEF toxin-antitoxin RNase, primary screen, biochemical, fluorescence, uHTS; activation, % at 20 µM; FAM/BHQ RNA-DNA oligo cleavage fluorescence, 5 h; Endoribonuclease toxin MazF (Escherichia coli (strain K12)), P0AE70; AID 504720, 2011; actives 0.32% (n = 350,000); in the data active = activation above about 50%
BoNT A protease: BoNT/A light chain protease inhibitors, primary screen, biochemical, flow cytometry, MLPCN library; Botulinum neurotoxin type A light chain protease (Clostridium botulinum A str. ATCC 3502); multiplex microsphere protease substrate cleavage; inhibition, % at 10 µM; actives 0.17% (n = 360,000)
PfHsp40 yeast: rescue of yeast from PfHsp40 toxicity, primary screen, S. cerevisiae, ATP luminescence | S. cerevisiae expressing PfHsp40, growth rescue | growth rescue, % at 12.5 µM | actives 0.68% (n = 340,000); in the data active = growth rescue above about 28%, passing the limit was not always enough; inconclusive = no clear call, values can overlap the other calls;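 note: yeast W303a lacking pdr1 and pdr3 grown in galactose medium; growth measured after three days at 30 °C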
Bead autofluor: flagged as autofluorescent in microsphere protease counterscreen. compound autofluorescence counterscreen, microsphere flow cytometry; stronger effect = higher value. fluorescence intensity (test concentration not listed). actives 3.1% (n = 360,000); in the data active = fluorescence intensity above about 16000; inconclusive = no clear call, values can overlap the other calls
Anthrax LF inh2: Bacillus anthracis LF protease inhibitors, primary screen, biochemical, multiplex microsphere, MLPCN library; multiplex microsphere protease cleavage assay; inhibition, % at 10 µM; actives 0.12% (n = 360,000)
Target sequence (P15917 whole entry, looked up): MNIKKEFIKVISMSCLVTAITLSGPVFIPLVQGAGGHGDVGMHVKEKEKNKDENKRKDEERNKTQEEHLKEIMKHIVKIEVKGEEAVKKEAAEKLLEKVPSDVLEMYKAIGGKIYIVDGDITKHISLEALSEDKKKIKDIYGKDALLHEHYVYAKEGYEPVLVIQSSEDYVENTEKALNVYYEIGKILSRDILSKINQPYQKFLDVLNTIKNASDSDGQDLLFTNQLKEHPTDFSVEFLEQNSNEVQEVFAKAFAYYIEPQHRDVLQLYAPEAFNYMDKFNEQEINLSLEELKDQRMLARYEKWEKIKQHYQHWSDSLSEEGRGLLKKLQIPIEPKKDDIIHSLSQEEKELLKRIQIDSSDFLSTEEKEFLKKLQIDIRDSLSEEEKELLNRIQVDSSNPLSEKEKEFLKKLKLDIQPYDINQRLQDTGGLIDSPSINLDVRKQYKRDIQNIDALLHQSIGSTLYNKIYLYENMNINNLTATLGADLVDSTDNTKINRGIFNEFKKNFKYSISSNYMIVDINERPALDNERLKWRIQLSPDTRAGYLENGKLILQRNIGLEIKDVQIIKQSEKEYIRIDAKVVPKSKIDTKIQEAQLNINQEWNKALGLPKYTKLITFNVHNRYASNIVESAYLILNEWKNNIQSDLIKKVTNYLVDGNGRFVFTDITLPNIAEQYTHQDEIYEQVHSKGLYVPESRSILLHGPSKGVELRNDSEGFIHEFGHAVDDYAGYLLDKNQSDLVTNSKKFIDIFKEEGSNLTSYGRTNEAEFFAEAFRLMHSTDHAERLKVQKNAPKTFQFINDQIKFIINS
A number is an active result; 0 = inactive; ? = inconclusive; - = no result shown. The list is not random: actives were taken first. Their share in the collection is about 4.3%. Cut-off read from the data, not from the text of the source, unless noted: active = inhibition above about 30%; inconclusive = no clear call, values can overlap the other calls; inactive = below that.

SMILES	BoNT F protease	MazEF act	BoNT A protease	PfHsp40 yeast	Bead autofluor	Anthrax LF inh2
O=C(c1cc(Cl)nc2ccccc12)N1CCN(S(=O)(=O)c2cccc(C(F)(F)F)c2)CC1	0	0	0	0	0	0
CC(Oc1ccc(C(C)(C)C)cc1)C(=O)NC1CC(C)(C)NC(C)(C)C1 (stereo unspecified)	0	0	0	0	0	0
Cc1cccc(C(=O)c2ccccc2C(=O)O)c1O	0	0	0	0	0	0
CCOC(=O)Cc1csc(NC(=O)c2ccoc2C)n1	0	0	0	0	23823	0
O=C(O)CC(c1ccccc1)c1ccc2c(c1)OCO2 (stereo unspecified)	0	0	0	-	0	0
COc1ccc(C2=NN(C(=O)CSc3nccn3C)C(c3ccco3)C2)cc1 (stereo unspecified)	0	0	0	0	0	0
CCCCCc1ccc(OCCC[n+]2ccccc2)c(CCCCC)c1	0	0	0	0	0	0
CC(C)CNC(=O)C(=O)N/N=C/c1cccs1	0	0	0	0	18172	0
FC(F)Sc1ccc(Nc2ncnc3nc[nH]c23)cc1	0	0	?	0	23588	0
C[C@H](NS(=O)(=O)c1c(Cl)cccc1Cl)C(=O)NNC(=O)COc1ccccc1F	0	0	0	50	0	0
O=C(OCC(=O)N1CCOCC1)c1ccc(Cl)nc1	0	0	0	0	22562	0
Nc1nnc(-c2ccccc2)s1	0	0	0	0	23348	0
CS(=O)(=O)Nc1ccc(C(=O)Nc2ccccc2C(=O)N2CCCC2)cc1	0	0	0	0	20057	0
CC(C)C[C@H]1CNC(=O)C(=O)N1CC1CCN(CCc2ccc(-c3ccccc3)cc2)CC1	0	0	0	0	0	0
COc1cccc(NC(=O)C2(C)CCN2Cc2ccc(SC)cc2)c1 (stereo unspecified)	0	-	0	-	0	0
CCCN(C(=O)CSc1nnc(-c2ccncc2)n1CCC)c1c(N)n(Cc2ccccc2)c(=O)[nH]c1=O	0	0	0	-	0	0
O=C(NCc1cccs1)c1ccccc1[N+](=O)[O-]	0	0	0	0	0	0
COC(=O)C1CCN(S(=O)(=O)CCNC(=O)c2ccc(F)cc2)CC1	-	0	-	0	-	-
NC(=O)NC(c1ccccc1)c1ccccc1F (stereo unspecified)	0	0	0	0	23015	0
COc1ccc(-n2c(SCC(=O)NCCC(C)C)nc3ccsc3c2=O)cc1	0	0	0	0	21316	0
Brc1ccc(-c2nnc(-c3cccnc3)o2)cc1	?	0	0	0	0	0
CCOc1nc(C)ccc1-c1noc(-c2ccco2)n1	0	0	0	0	20107	0
CC(=O)Nc1cccc(-c2ccnc3c2CC(C)(C(=O)Nc2ccc(Cl)cc2)O3)c1 (stereo unspecified)	0	-	0	-	0	0
CCCNC(=O)c1c(N)n(-c2cccc(OC)c2)c2nc3ccccc3nc12	0	0	?	0	20561	0
Cc1c(C(=O)N2CCc3ccccc32)oc2c1C(=O)CC(C)(C)C2	0	0	0	0	23325	0
SMILES	BoNT F protease	MazEF act	BoNT A protease	PfHsp40 yeast	Bead autofluor	Anthrax LF inh2
O=C(CSc1nnc(-c2ccco2)n1CC1CCCO1)N1CCCCC1 (stereo unspecified)	0	0	0	0	21580	0
COc1ccc(C2=NOC(C(=O)NCc3ccc(F)cc3)C2)cc1OC (stereo unspecified)	0	0	0	0	0	0
Nc1nonc1C(=O)NCCNCc1ccccc1	0	0	0	0	0	0
Cc1ccc(-c2nnn(CC(=O)Nc3ccc(S(=O)(=O)N4CCC(C)CC4)cc3)n2)cc1	0	0	0	0	0	0
CCCCOC(=O)c1cc(=O)[nH]c2ccc(C)cc12	0	0	0	0	0	0
COCCN(C(=O)COC(=O)CSc1ccc(Cl)cc1)c1c(N)n(CC(C)C)c(=O)[nH]c1=O	0	0	0	0	0	0
c1ccc(CCNc2nc(-c3ccncc3)nc3ccccc23)cc1	-	0	-	0	-	-
CCOC(=O)Cn1c(-c2ccc(Cl)nc2)nc2ccccc21	0	0	0	0	22764	0
COc1cc(OC)c(OC)cc1CNCCNC(=O)c1nonc1N	0	0	0	0	24547	0
Cc1ccc2c(c1N)C(=O)c1ccccc1C2=O	0	0	0	0	0	0
COc1ccc(C)cc1NC(=O)Nc1ccc(Br)cn1	0	0	0	0	18723	0
Cc1c(C(=O)Nc2nnc(C(F)(F)F)s2)oc2ccccc12	0	0	0	0	23455	0
O=C(CSCC(=O)Nc1ccccc1)N/N=C/c1c(O)ccc2ccccc12	0	86	0	?	23512	0
Cc1ccc(C)c(N(CC(=O)N/N=C/c2ccc(-c3ccc([N+](=O)[O-])cc3)o2)S(=O)(=O)c2ccccc2)c1	0	0	50	0	0	42
CCCCNS(=O)(=O)c1ccc(OCC(=O)OC)cc1	0	0	0	0	0	0
CCc1cccc(N(C(=O)c2csnn2)C(C(=O)NC(C)(C)C)c2ccccn2)c1 (stereo unspecified)	0	0	0	0	0	0
COc1ccc(-c2nnn(CC(=O)N(C3CCCC3)C(C)C(=O)NC3CCCC3)n2)cc1OC (stereo unspecified)	0	0	0	0	0	0
Nc1c(C(=O)c2ccccc2)oc2ccc(Br)cc12	0	0	0	0	20833	0
CC1CCCC(C)N1C(=S)SCC(=O)O (stereo unspecified)	0	0	0	0	0	0
COCCn1c(SCC(=O)Nc2cccc(C(=O)OC)c2)nc2ccccc2c1=O	0	0	0	0	16194	0
O=C(NC1CCCCC1)N1CCCCCCC1	0	0	0	0	0	0
O=C(O)CCC(=O)NN1C(=O)c2ccccc2NC1c1ccc(F)cc1 (stereo unspecified)	0	0	0	0	0	0
CCCCCn1c(SCc2ccncc2)nc2cc(C(=O)NCc3ccco3)ccc2c1=O	0	0	?	0	19744	0
Cc1ccc(CSc2nc3c(c(N(C)C)n2)CCCC3)cc1	0	0	0	0	0	0
COc1ccc(CNCCNC(=O)c2nonc2N)cc1OC	?	0	0	0	?	0
COc1cc2c(cc1OC)C(C)N(C(=O)C1=NN(c3cccc(C)c3)C(=O)CC1)CC2 (stereo unspecified)	0	0	0	0	0	0
